Test results as given in the supplement of paper PMC10849652.
Targets with a hit are over-represented here; the source holds about 7,900 in all. About 0.6% of all pairs of compound and target were hits. Unmarked numbers belong to inactive results.

The targets below were run with CC[C@@H]1C(=O)N(C)c2cnc(Nc3ccc(C(=O)N[C@H]4CC[C@H](N5CCN(CC6CC6)CC5)CC4)cc3OC)nc2N1C(C)C [volasertib] (assay: log2 fold change, soluble protein after heating vs DMSO (PISA); higher = thermal stabilisation; K562 cells, 10 uM, 30 min; active = over 0.2 and 3.5 SD of the protein, either way, in both replicates (recomputed)).
Summary of the method: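 Quantification of soluble protein used TMTpro 16plex LC-MS/MS, with channel sums equalised. Samples were the supernatant after 21,000xg for 90 min of pooled aliquots from K562 cells (2×10^6 cells/mL) treated with 10 μM compound for 30 min, heated for 3 min over 48°C-58°C, and extracted in PBS with 0.5% NP-40 at 4°C. Values, from duplicates, describe thermal stability against control samples on a log2 fold-change scale.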

Chain of UniProt Q9UIV1 (Q9UIV1 whole entry, looked up): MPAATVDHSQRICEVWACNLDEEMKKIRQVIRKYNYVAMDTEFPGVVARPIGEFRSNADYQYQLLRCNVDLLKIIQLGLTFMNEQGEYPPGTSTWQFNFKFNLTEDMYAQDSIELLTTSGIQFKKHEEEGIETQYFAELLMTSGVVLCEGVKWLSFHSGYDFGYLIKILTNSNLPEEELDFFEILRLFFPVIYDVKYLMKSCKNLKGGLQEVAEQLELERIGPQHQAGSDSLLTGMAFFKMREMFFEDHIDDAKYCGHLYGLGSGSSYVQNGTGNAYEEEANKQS
Chain of UniProt P19397 (P19397 whole entry, looked up): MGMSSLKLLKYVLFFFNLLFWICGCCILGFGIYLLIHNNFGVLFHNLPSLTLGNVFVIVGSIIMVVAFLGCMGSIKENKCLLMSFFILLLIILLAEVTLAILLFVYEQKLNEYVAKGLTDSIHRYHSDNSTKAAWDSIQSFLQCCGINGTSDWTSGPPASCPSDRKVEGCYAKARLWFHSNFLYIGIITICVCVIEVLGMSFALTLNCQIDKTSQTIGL
Chain of UniProt Q53ET0 (Q53ET0 whole entry, looked up): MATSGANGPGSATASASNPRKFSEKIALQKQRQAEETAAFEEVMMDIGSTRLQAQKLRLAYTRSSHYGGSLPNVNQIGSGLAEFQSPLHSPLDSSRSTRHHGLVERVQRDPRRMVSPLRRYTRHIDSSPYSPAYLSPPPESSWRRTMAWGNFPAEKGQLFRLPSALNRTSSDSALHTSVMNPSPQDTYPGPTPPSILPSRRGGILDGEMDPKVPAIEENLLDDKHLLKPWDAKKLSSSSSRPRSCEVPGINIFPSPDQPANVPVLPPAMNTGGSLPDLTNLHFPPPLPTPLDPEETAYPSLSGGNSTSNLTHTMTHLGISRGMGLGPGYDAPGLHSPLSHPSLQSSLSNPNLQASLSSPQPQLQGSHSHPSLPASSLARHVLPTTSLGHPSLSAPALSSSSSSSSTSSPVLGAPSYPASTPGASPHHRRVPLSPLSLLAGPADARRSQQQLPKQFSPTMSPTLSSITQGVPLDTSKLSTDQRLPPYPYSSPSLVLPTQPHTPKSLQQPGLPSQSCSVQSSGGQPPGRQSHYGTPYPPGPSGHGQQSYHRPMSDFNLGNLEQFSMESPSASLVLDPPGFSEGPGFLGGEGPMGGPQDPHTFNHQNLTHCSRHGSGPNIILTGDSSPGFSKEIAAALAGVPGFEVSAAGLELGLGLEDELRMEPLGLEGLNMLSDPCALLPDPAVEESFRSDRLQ
Chain of UniProt Q8IUI8 (Q8IUI8 whole entry, looked up): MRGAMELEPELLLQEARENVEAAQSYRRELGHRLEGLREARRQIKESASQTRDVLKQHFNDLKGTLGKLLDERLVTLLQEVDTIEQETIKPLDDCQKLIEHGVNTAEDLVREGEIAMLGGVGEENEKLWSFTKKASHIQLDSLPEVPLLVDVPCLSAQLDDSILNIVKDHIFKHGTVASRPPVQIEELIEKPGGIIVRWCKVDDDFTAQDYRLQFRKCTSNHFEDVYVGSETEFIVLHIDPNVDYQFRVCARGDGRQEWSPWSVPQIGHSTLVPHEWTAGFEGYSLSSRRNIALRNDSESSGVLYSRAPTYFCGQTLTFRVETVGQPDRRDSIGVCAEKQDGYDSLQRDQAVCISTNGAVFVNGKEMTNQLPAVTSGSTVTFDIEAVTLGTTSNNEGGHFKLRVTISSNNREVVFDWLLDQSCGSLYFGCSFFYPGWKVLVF
Chain of UniProt O15182 (O15182 whole entry, looked up): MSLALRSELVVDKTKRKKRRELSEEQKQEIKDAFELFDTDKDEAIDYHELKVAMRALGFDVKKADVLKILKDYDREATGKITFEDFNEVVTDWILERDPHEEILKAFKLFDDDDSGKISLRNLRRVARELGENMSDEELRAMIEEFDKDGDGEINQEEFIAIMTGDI
Chain of UniProt Q5VT25 (Q5VT25 whole entry, looked up): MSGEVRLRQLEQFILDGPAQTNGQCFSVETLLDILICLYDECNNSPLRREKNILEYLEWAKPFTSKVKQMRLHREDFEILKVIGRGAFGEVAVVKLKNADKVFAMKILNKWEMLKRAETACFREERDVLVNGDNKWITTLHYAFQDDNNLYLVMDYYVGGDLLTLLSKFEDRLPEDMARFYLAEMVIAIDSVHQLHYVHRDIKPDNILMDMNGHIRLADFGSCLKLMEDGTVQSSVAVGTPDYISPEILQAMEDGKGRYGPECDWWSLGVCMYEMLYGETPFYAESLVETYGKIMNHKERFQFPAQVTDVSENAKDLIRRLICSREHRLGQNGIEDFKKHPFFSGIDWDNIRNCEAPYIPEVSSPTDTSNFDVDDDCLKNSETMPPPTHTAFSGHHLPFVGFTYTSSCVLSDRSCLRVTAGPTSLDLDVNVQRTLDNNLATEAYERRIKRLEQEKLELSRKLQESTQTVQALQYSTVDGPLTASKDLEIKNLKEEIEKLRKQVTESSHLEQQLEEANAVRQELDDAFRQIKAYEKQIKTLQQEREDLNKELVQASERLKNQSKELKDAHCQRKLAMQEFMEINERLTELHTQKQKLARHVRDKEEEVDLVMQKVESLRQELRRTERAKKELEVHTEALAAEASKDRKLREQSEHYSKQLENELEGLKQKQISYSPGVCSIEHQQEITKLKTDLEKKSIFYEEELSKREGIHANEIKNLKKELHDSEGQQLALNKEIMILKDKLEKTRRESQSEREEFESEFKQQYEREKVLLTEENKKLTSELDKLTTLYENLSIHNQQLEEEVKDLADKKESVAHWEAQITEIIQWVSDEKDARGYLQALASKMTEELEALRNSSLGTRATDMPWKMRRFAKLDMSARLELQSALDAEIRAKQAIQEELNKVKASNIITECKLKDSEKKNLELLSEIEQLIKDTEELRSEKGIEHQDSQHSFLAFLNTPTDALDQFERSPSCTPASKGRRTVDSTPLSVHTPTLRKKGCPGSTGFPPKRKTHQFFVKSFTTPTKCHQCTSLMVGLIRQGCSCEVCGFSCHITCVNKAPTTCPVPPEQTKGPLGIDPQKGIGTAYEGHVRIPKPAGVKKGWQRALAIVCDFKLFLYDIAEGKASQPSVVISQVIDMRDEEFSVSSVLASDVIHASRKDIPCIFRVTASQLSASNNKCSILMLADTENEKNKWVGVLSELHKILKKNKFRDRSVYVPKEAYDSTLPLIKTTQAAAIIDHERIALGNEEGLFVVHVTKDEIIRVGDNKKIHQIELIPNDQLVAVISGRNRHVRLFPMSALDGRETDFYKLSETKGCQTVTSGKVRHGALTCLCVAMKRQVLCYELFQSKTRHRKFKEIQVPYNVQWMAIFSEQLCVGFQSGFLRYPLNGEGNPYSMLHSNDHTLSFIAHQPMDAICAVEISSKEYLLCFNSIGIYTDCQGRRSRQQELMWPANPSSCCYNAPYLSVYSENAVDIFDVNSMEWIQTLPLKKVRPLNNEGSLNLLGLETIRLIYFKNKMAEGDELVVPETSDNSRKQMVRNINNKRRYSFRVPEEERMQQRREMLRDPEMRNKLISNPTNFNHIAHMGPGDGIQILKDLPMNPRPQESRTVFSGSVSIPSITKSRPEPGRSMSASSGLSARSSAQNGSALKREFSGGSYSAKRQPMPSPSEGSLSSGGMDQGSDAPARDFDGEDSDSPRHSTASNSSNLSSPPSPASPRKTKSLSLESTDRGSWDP
Chain of UniProt Q86X83 (Q86X83 whole entry, looked up): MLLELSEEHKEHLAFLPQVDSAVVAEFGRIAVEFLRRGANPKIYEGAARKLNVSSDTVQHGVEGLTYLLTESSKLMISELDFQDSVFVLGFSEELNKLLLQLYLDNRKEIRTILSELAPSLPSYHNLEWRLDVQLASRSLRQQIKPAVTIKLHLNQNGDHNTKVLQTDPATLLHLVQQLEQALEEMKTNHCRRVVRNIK
Chain of UniProt P30305 (P30305 whole entry, looked up): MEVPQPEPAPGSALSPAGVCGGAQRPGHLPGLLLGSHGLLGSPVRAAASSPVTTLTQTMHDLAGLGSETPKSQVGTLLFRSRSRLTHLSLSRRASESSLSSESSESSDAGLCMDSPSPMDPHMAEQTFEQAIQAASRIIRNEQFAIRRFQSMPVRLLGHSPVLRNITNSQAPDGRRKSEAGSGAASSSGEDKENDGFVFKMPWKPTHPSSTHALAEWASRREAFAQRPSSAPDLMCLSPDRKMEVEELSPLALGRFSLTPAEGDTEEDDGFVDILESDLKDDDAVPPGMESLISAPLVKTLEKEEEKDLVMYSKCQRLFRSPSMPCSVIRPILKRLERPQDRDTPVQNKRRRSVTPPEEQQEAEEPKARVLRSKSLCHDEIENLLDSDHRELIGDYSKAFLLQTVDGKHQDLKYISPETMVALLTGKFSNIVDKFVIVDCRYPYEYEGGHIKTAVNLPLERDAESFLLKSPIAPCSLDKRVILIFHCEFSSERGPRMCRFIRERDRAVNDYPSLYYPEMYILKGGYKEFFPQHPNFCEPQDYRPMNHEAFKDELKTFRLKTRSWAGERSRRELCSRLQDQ
Chain of UniProt Q13901 (Q13901 whole entry, looked up): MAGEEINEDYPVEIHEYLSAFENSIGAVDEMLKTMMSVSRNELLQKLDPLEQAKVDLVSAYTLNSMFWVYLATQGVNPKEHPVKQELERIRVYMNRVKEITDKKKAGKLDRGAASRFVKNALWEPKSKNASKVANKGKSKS
Chain of UniProt P00915 (P00915 whole entry, looked up): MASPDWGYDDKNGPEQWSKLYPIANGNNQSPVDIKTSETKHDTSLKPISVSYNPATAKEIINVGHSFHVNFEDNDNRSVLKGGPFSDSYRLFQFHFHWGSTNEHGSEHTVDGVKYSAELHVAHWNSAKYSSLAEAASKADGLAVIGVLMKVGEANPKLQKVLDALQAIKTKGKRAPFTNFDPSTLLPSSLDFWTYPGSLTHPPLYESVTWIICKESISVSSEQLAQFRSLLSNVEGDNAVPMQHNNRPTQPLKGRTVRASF
Chain of UniProt Q8N1A6 (Q8N1A6 whole entry, looked up): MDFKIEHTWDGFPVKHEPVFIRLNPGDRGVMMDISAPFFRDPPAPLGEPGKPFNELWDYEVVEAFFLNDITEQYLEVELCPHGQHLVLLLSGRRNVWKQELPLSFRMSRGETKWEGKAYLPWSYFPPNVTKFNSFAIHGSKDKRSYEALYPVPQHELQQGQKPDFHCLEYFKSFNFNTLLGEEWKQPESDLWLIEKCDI

CLCN7 (UniProt P51798) and CCZ1 (UniProt P86791) are within 0.2 log units of each other in log2 fold change: -0.297 for the first, -0.113 for the second.

C1D (UniProt Q13901) and COMMD1 (UniProt Q8N668) are within 0.2 log units of each other in log2 fold change: 0.076 for the first, -0.041 for the second.

CETN3 (UniProt O15182) and C4orf33 (UniProt Q8N1A6) are within 0.2 log units of each other in log2 fold change: -0.028 for the first, 0.066 for the second.

CDK9 isoform 2 (UniProt P50750) and CDC25B isoform 4 (UniProt P30305) are within 0.2 log units of each other in log2 fold change: 0.078 for the first, -0.049 for the second.

CD53 (UniProt P19397) and CRTC2 (UniProt Q53ET0) are within 0.2 log units of each other in log2 fold change: -0.103 for the first, 0.016 for the second.

CDK4 (UniProt P11802) and CPSF1 (UniProt Q10570) are within 0.2 log units of each other in log2 fold change: 0.071 for the first, -0.105 for the second.

First: CLUH, A0A494C0R8
Second: CEPT1 (UniProt Q9Y6K0)
The log2 fold change of the first is higher: 0.42 for the first, -0.231 for the second.

CELF2 isoform 3 (UniProt O95319) and CASP3 (UniProt P42574) are within 0.2 log units of each other in log2 fold change: -0.028 for the first, 0.014 for the second.

First: CDK12 (UniProt Q9NYV4)
Second: COQ9 (UniProt O75208)
The log2 fold change of the first is higher: 0.237 for the first, -0.05 for the second.

Going from COMMD2 (UniProt Q86X83) to CDK6 (UniProt Q00534), the log2 fold change rises from -0.264 to -0.03.

CA1 (UniProt P00915) and CLSPN (UniProt Q9HAW4) are within 0.2 log units of each other in log2 fold change: -0.02 for the first, -0.159 for the second.

CCNH (UniProt P51946) and CLPP (UniProt Q16740) are within 0.2 log units of each other in log2 fold change: -0.028 for the first, 0.035 for the second.

First: CHD4 isoform 2 (UniProt Q14839)
Second: CCDC57 (UniProt Q2TAC2)
The log2 fold change of the first is lower: -0.382 for the first, 0.012 for the second.

CHST11 (UniProt Q9NPF2) and CRLF3 (UniProt Q8IUI8) are within 0.2 log units of each other in log2 fold change: -0.187 for the first, -0.277 for the second.

Work on CAD (UniProt P27708) yielded a log2 fold change of 0.009.

In the case of CNOT7 (UniProt Q9UIV1), the log2 fold change was -0.305 (active).
In the case of CDC42BPA isoform 6 (UniProt Q5VT25), the log2 fold change was -0.86 (active).
For CHEK1 (UniProt O14757), the log2 fold change was -0.274 (active).
For CNOT1 (UniProt A5YKK6), the log2 fold change was -0.312 (active).
In the case of CDC42SE1 (UniProt Q9NRR8), the log2 fold change was -2.6 (active).
In the case of CA8 (UniProt P35219), the log2 fold change was -0.329 (active).
For CAMSAP1 isoform 3 (UniProt Q5T5Y3), the log2 fold change was -0.576 (active).
